# Screens deposited in PubChem BioAssay by Broad Institute.
# Compounds with a hit are over-represented: about 1.8% of the library has one in this group of screens.
# INS-1E GSIS act: GLuc luminescence reporter in INS-1E cells, primary screen for activators of glucose-dependent secretion of insulin; INS-1E GLuc reporter insulin secretion, 2-3 h; activation, % at 16.6 µM; 370,000 tested, 0.61% active;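 active = lowest replicate activation of at least 40%, so every replicate reaches that level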;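 also: 0% = median of neutral control wells and 100% = median of IBMX positive control wells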
# CFTR F508del cor: correctors of CFTR F508del function in bronchial epithelial cells; 350,000 tested, 0.36% active; CFBE cells, YFP halide quenching; stimulated with forskolin plus potentiator P3; % fluorescence drop versus neutral controls; activity (quench increase), % at 7.58 µM;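 active = mean added fluorescence quench of at least 8% versus neutral control, with both replicates also reaching 8%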;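 also: cells transiently co-express mutant CFTR-F508del with the halide-sensitive YFP; corrector assay measuring rescue of mutant channel to the surface after 24 h compound exposure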
# LGR2 antag: Drosophila LGR2 receptor signaling inhibition | inhibition, % at 9.99 µM | HEK293 LGR2, CRE-luciferase, bursicon-stimulated, 4 h | 380,000 tested, 0.35% active;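 active = drop in luminescence signal, shown as inhibition above about 50% in the replicate tests, limit read from the data, passing the limit was not always enough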;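 also: agonist challenge used bursicon conditioned medium at about half maximal strength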
# EWS-Fli inh: EWS/Fli transcriptional activity inhibition; A673 NR0B1-luciferase reporter, viability-normalised; inhibition, % at 12.6 µM; 350,000 tested, 0.67% active;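 active = mean inhibition of at least 50% after viability correction, with every replicate also passing that limit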;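 also: firefly luciferase signal divided by Alamar Blue viability fluorescence both relative to DMSO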
# RAD54 branch: inhibitors of human RAD54 branch migration; Q92698; RAD54 Holliday junction branch migration, FAM/BHQ fluorescence; inhibition, % at 10.4 µM; 360,000 tested, 0.14% active; AID 602329;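 active = mean normalized replicate activity at least 40 and at least half of replicates scoring 40 or more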;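 also: 0% = median of neutral control wells and 100% = median of positive control wells; inhibitors cause a drop in the FAM fluorescence signal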
# RAD52 inh: blocks human RAD52 DNA annealing; AID 651710; recombinant RAD52 DNA annealing, FRET fluorescence; 360,000 tested, 0.46% active; inhibition, % at 18.7 µM;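 active = every replicate showing at least 50% inhibition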
# Target sequence (P43351 whole entry, looked up): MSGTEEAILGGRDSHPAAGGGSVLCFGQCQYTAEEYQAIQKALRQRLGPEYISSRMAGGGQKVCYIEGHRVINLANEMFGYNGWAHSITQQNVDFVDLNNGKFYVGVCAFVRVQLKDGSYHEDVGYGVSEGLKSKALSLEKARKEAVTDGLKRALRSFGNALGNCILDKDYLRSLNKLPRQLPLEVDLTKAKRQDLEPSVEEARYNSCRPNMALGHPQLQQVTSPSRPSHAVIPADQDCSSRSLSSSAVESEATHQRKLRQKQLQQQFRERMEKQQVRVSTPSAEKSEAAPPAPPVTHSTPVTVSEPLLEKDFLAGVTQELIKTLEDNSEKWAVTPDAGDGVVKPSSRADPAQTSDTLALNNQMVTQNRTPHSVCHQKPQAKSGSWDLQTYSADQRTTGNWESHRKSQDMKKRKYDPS
# DNA binder FP: binds DNA displacing acridine orange. shares compounds with EWS-Fli inh. 640 tested, 2% active. AID 720586. salmon sperm DNA acridine orange fluorescence polarization. AC35, µM (doses to about 68 µM), for inactives: at the highest dose activity change, negative = DNA binding;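 active = fitted curve reaches a 35% signal fall AC35 below twice the sample's top valid tested dose, actives reach about 48 µM in these data; inactive = the rest, including activity in the rising direction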;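 also: lower polarization ratio signals compound binding to DNA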
# An asterisk follows results filed as active; u = inconclusive; x = no result shown.
SMILES,INS-1E GSIS act,CFTR F508del cor,LGR2 antag,EWS-Fli inh,RAD54 branch,RAD52 inh,DNA binder FP
Cc1ccc(-c2cnc3c(c2)C(=O)N([C@@H](C)CO)C[C@@H](C)[C@@H](CN(C)CC2CC2)O3)cc1,20.7,2.3,14.4,7.7,x,9.1,x
CCC(=O)Nc1cc(SCCO)cc([N+](=O)[O-])c1,8.5,x,x,x,-0.6,x,x
O=C1COc2ccc(C(=O)COC(=O)c3ccc(S(=O)(=O)C(F)F)cc3)cc2N1,-1.2,1.5,-1.0,-4.1,-5.8,-18.2,x
CN1c2ccc(-c3ccc(C#N)cc3)cc2[C@H]2[C@H](CCN2S(=O)(=O)c2cccc(F)c2)[C@H]1CO,-3.6,15.5*,29.8,60.0*,9.7,18.3,-12.1%
COc1ccc(/C=C2/SC(=S)N(CCCC(=O)Nc3ccccc3C(=O)O)C2=O)cc1,-13.9,-1.1,-2.5,63.9*,3.0,-33.9,-0.3%
COc1ccc(S(=O)(=O)N2CC[C@@H]3[C@H](CO)Nc4ccc(-c5ccc(C#N)cc5)cc4[C@@H]32)cc1,15.0,u,0.5,56.7*,-3.2,-85.0,4.7%
O=C(CNC(c1ccccc1)c1ccccc1)Nc1ccccc1-c1ccccc1,5.9,x,26.4,54.3*,x,-7.8,-10.7%
O=c1c2ccccc2oc2ccc(C#CC3(O)CCCCC3)cc12,-1.5,2.2,74.9*,60.7*,-8.7,-18.8,-9.4%
O=c1ccc2ccccc2c2ccccc12,-0.9,1.5,3.4,63.0*,x,-3.3,-11.9%
C(=Cc1c[nH]c2ccccc12)c1ccc2ccccc2n1,x,3.0,88.6*,67.4*,-5.8,-19.8,9.2%
COC(=O)C1=C(C)N(Cc2cccc(C(F)(F)F)c2)C(=NCC2CC2)NC1c1ccccc1 (stereo not drawn),x,-5.5,24.5,8.4,x,-2.6,x
CCC(=O)NC(c1ccc(Cl)cc1Cl)c1ccc2cccnc2c1O (stereo not drawn),-18.8,0.6,-4.8,28.0,3.5,-5.6,x
COc1ccc(C(=O)Nc2cccc(C(=O)N/N=C/c3ccc(OC)cc3OC)c2)cc1,3.8,-0.1,-3.5,53.6*,-6.0,-7.6,8.3%
COc1ccccc1C(=O)NCCNc1nc2cc(C)cc(C)c2cc1C#N,-0.4,1.9,3.9,2.4,2.0,-15.8,x
COc1ccccc1OCCCCn1c(C(C)O)nc2ccccc21 (stereo not drawn),-7.8,-1.6,5.1,8.3,-10.2,-6.2,x
O=C(CN1CCCCCC1)Nc1ccccc1,0.8,-0.2,12.3,-1.6,x,-10.3,x
CCOC(=O)Cc1csc(NC(=S)NC(=O)c2ccc(C)cc2)n1,4.6,1.6,-6.0,81.7*,x,-11.1,-0.5%
CC(C)N1CCc2c(sc(NC(=O)CN3C(=O)c4ccccc4C3=O)c2C(N)=O)C1,-1.0,-0.3,29.7,-5.3,x,3.2,x
NC(Cc1ccc(C(F)(F)F)cc1)c1csc(NC(=O)Nc2ccccc2Cc2ccccc2)n1 (stereo not drawn),10.0,3.8,-0.2,55.7*,-11.0,-9.2,-8.9%
COCC(=O)N1CCCCN2[C@H](C1)[C@@H](c1ccc(C#Cc3ccc(OC)cc3)cc1)[C@@H]2CO,-21.1,-0.5,6.9,x,3.0,3.5,x
CC(C)CN(C(=O)CN1CCCCCC1)c1c(N)n(CC(C)C)c(=O)[nH]c1=O,2.4,1.8,3.1,-10.4,x,-55.6,x
CC(=O)Nc1ccc(N=Cc2ccc(OCc3ccccc3)cc2)cc1,10.7,x,-41.6,x,x,x,x
COc1cc(/C=C/C(=O)CC(=O)/C=C/c2ccc(O)c(OC)c2)ccc1O,x,2.0,x,72.8*,-34.4,-163.9,40.2µM*
CCc1ccc(N2C=C(C(=O)OC)C(c3ccc(OC)cc3)C(C#N)=C2N)cc1 (stereo not drawn),-15.3,0.1,13.9,54.4*,x,8.6,-8.1%
Cc1cc(-c2nc3cc(F)ccc3s2)ccc1N,x,-1.2,64.2*,73.8*,x,-38.5,-1.3%
SMILES,INS-1E GSIS act,CFTR F508del cor,LGR2 antag,EWS-Fli inh,RAD54 branch,RAD52 inh,DNA binder FP
O=C(O)c1ccccc1OCc1ccccc1Br,-2.1,-2.1,-36.8,-2.9,x,-16.9,x
C[C@@H]1CN([C@@H](C)CO)S(=O)(=O)c2ccc(C#CC(C)(C)O)cc2O[C@H]1CN(C)Cc1ccc(-c2ccccc2)cc1,5.5,-4.5,-4.7,75.4*,5.2,8.8,-2.7%
COc1ccc(N=C2C(=O)Nc3ccc(C)c(Br)c32)cc1,-8.5,0.6,11.0,70.1*,-6.5,-9.3,-8.1%
CCCc1cc(=O)oc2c3c(cc(OCC(=O)N[C@@H](C)C(=O)O)c12)OC(C)(C)CC3,7.1,-4.1,-8.8,5.9,4.2,-15.2,x
COc1ccc(C=C2CCc3ccccc3C2=O)cc1,4.7,1.5,3.8,70.4*,x,-5.1,2.3%
CCS(=O)(=O)N1Cc2ccccc2CC1C(=O)Nc1nnc(SCc2ccc(C#N)cc2)s1 (stereo not drawn),1.8,x,0.7,65.9*,x,-40.4,-1.4%
COc1ccc(CNC(N)=O)cc1OC,x,x,x,x,-0.3,x,x
N#C[C@@H]1[C@H](c2ccc(C#Cc3ccccc3F)cc2)[C@@H](CO)N1C(=O)c1cccnc1,-1.1,6.2,40.9,74.4*,-1.3,-88.4,6.5%
CC1=NC(=O)C(N=Nc2cccc(C(=O)O)c2)N1c1ccccc1 (stereo not drawn),x,0.2,x,63.7*,x,4.0,8.1%
O=C(Nc1ccc(CN2CCOCC2)cc1)c1cc2ccccc2o1,x,x,x,x,0.7,x,x
CC(C)CN(C(=O)CN1CCOCC1)c1c(N)n(CC(C)C)c(=O)[nH]c1=O,5.0,x,14.9,61.0*,-2.5,1.6,-11.7%
C[C@H]1CN([C@@H](C)CO)C(=O)CCCn2cc(nn2)CO[C@@H]1CN(C)C(=O)Cc1ccccc1,5.3,2.9,-0.2,1.4,-2.6,-5.9,x
Nc1ccc(Oc2cccc(Oc3ccc(N)cc3)c2)cc1,-11.9,-4.1,-15.2,77.8*,x,-0.1,3.2%
Cc1cc(Cl)ccc1OC(C)C(=O)N1CCCN(C(=O)C(C)Oc2ccc(Cl)cc2C)CC1 (stereo not drawn),x,x,x,x,0.1,x,x
CC(=O)Nc1ccc(S[C@@H](CCN2CC[C@H](O)CCC2=O)c2ccccc2)cc1,1.2,-1.9,6.2,-11.4,5.4,-8.6,x
NC(=O)c1cnn2c(C(F)(F)F)cc(-c3ccc(F)cc3)nc12,x,x,x,x,10.4,x,x
COc1cc2nc(CSc3ncn[nH]3)[nH]c(=O)c2cc1OC,-1.5,-2.1,11.9,6.8,x,-22.4,x
CCCCN(CC)C(=S)Nc1ccc2nc(N3CCN(C)CC3)cc(C)c2c1,-10.5,-2.3,-9.0,-9.8,45.5,34.4,x
OC1CCC(Nc2ccn3nc(-c4cccc(Cl)c4)cc3n2)CC1 (stereo not drawn),-13.5,0.0,-87.0,-83.7,16.3,-20.4,x
O=c1[nH]c(=O)n([C@H]2C[C@H](O)[C@@H](CO)O2)cc1F,25.8,2.2,16.7,64.4*,6.2,10.4,-5.1%
O=c1cc(-c2ccccc2)oc2ccc3ccccc3c12,8.8,0.9,101.2*,80.7*,-3.5,-23.8,13.0%
